This is an account of results in PubChem BioAssay (NCI).

The panel holds about 83,000 compounds, 20% with a hit somewhere; the sample as a whole holds those more often.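 For each line, cells grew in 96-well plates with the test compound present at a single concentration for 48 hours.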 A number with no mark means an inactive call. Activity calls are given as the source filed them. How the source made its calls: active means growth percent below 10; inactive means the rest.

Among the test systems are HCT-15 colon; HT29 colon; SNB-75 CNS; SNB-19 CNS; U251 CNS; PC-3 prostate; SK-MEL-5 melanoma; UACC-62 melanoma; LOX IMVI melanoma; SK-MEL-28 melanoma.
What all share (assay): NCI-60 one-dose screen, 48 h (100 = growth as untreated, 0 = no growth, -100 = all killed)

Consider `COc1ccc(-c2cc(-c3cc(C(C)C)c(O)cc3C)nn2-c2ccc(S(N)(=O)=O)cc2)cc1`, for which the growth is 3.06% (active) in the test with HCT-15 colon (10 µM unless noted); 88.4% in the test with HT29 colon (10 µM unless noted); -0.16% (active) in the test with SNB-75 CNS (10 µM unless noted); 30% with SNB-19 CNS (10 µM unless noted); 14.4% in the test on U251 CNS (10 µM unless noted); 49.3% in the test with PC-3 prostate (10 µM unless noted). The growth with SK-MEL-5 melanoma (10 µM unless noted) was 48.6%; in the test on UACC-62 melanoma (10 µM unless noted), 21.5%; with LOX IMVI melanoma (10 µM unless noted) it was 22.6%; with SK-MEL-28 melanoma (10 µM unless noted) it was 58.8%.
For `S=C(Nc1ccc(OCc2nc3ccc(Cl)cc3[nH]2)cc1)NC1CCCCC1`, the growth in the test on HCT-15 colon (10 µM unless noted) is -63.4% (active); in the test on HT29 colon (10 µM unless noted) it was -47.2% (active); in the test with SNB-75 CNS (10 µM unless noted), 10.7%; in the test with SNB-19 CNS (10 µM unless noted), 10%; with U251 CNS (10 µM unless noted), -48.1% (active); in the test with PC-3 prostate (10 µM unless noted), 17.6%. In addition, the growth is -96.6% (active) with SK-MEL-5 melanoma (10 µM unless noted), -12.7% (active) in the test with UACC-62 melanoma (10 µM unless noted), -100% (active) in the test on LOX IMVI melanoma (10 µM unless noted) and 0.982% (active) in the test on SK-MEL-28 melanoma (10 µM unless noted).
`COc1ccc(NC(=O)NN2C(=O)c3ccccc3N(C)C2c2ccc(OC)cc2)cc1` (stereo not drawn): the growth is 103% with HCT-15 colon (10 µM unless noted); 109% in the test with HT29 colon (10 µM unless noted); 91% with SNB-75 CNS (10 µM unless noted); 94% with SNB-19 CNS (10 µM unless noted); 105% in the test with U251 CNS (10 µM unless noted); 89.2% in the test with PC-3 prostate (10 µM unless noted). Moreover, the growth is 92.6% in the test on SK-MEL-5 melanoma (10 µM unless noted), 78.1% in the test on UACC-62 melanoma (10 µM unless noted), 98.1% in the test on LOX IMVI melanoma (10 µM unless noted) and 102% in the test on SK-MEL-28 melanoma (10 µM unless noted).
As to `CC/C(=C(/c1ccc(O)cc1)c1ccc(OCCN(C)C(=O)COCCOCCNC(=O)c2ccc3c(c2)CN([C@@H]2CCC(=O)NC2=O)C3=O)cc1)c1ccccc1`, the growth is 105% in the test on HCT-15 colon (1 µM); 106% with HCT-15 colon (10 µM); 96.6% in the test with HT29 colon (1 µM); 86% in the test with HT29 colon (10 µM); 54.5% with SNB-75 CNS (1 µM); 34.7% with SNB-75 CNS (10 µM). Moreover, the growth was 85.5% with SNB-19 CNS (1 µM); 75.5% with SNB-19 CNS (10 µM); 98.3% in the test on U251 CNS (1 µM); 90.8% in the test with U251 CNS (10 µM); 49.6% in the test with PC-3 prostate (1 µM); 39.3% in the test with PC-3 prostate (10 µM). The growth is 95.2% with SK-MEL-5 melanoma (1 µM); 84.1% with SK-MEL-5 melanoma (10 µM); 93.1% with UACC-62 melanoma (1 µM); 91.6% with UACC-62 melanoma (10 µM); 98% in the test on LOX IMVI melanoma (1 µM); 97.2% in the test with LOX IMVI melanoma (10 µM). Also, the growth was 101% with SK-MEL-28 melanoma (1 µM) and 97.5% in the test on SK-MEL-28 melanoma (10 µM).
Take `CCCn1c(NC(=O)c2cccc(C(N)=O)c2)nc2cc(CN3CCCCC3)ccc21`: the growth with HCT-15 colon (10 µM unless noted) was 77.9%; in the test with HT29 colon (10 µM unless noted) it was 87.1%; in the test on SNB-75 CNS (10 µM unless noted), 133%; in the test on SNB-19 CNS (10 µM unless noted), 113%; in the test on U251 CNS (10 µM unless noted), 116%; in the test on PC-3 prostate (10 µM unless noted), 77%. Further, the growth in the test on SK-MEL-5 melanoma (10 µM unless noted) is 88%; in the test on UACC-62 melanoma (10 µM unless noted), 113%; in the test on LOX IMVI melanoma (10 µM unless noted), 96.5%; with SK-MEL-28 melanoma (10 µM unless noted) it was 112%.
With `Cc1ccc(C(=O)Nc2cc(-c3ccncc3)cc(C(F)(F)F)c2)cc1C#Cc1cnc2cccnn12`, the growth was 40.5% in the test on HCT-15 colon (10 µM unless noted); 26.9% with HT29 colon (10 µM unless noted); 93.7% in the test on SNB-75 CNS (10 µM unless noted); 92.9% with SNB-19 CNS (10 µM unless noted); 66.5% in the test with U251 CNS (10 µM unless noted); 75.1% with PC-3 prostate (10 µM unless noted). For the same compound, the growth in the test with SK-MEL-5 melanoma (10 µM unless noted) is 34.4%; with UACC-62 melanoma (10 µM unless noted) it was 14.4%; in the test on LOX IMVI melanoma (10 µM unless noted), 11.1%; in the test with SK-MEL-28 melanoma (10 µM unless noted), 16.2%.
In the case of `Cn1cc(-c2cc3nc(-c4cn(C)c5ncc(Br)cc45)cc(N)n3n2)c2cc(F)ccc21`, the growth was 8.7% (active) in the test with HCT-15 colon (10 µM unless noted); -28.5% (active) in the test with HT29 colon (10 µM unless noted); 24.9% in the test with SNB-75 CNS (10 µM unless noted); 58.3% in the test with SNB-19 CNS (10 µM unless noted); -26.1% (active) in the test on U251 CNS (10 µM unless noted); 19.2% in the test with PC-3 prostate (10 µM unless noted). Further, the growth with SK-MEL-5 melanoma (10 µM unless noted) was 40.4%; with UACC-62 melanoma (10 µM unless noted), -7.29% (active); with LOX IMVI melanoma (10 µM unless noted), -69.7% (active); with SK-MEL-28 melanoma (10 µM unless noted) it was 22.6%.
For `CC/C(=C(/c1ccc(O)cc1)c1ccc(OCCN(C)C(=O)COCCOCCNC(=O)Cc2ccc3c(c2)CN([C@@H]2CCC(=O)NC2=O)C3=O)cc1)c1ccccc1`, the growth in the test with HCT-15 colon (1 µM) was 107%; in the test on HCT-15 colon (10 µM), 105%; in the test on SNB-75 CNS (1 µM) it was 59.6%; with SNB-75 CNS (10 µM), 22.7%; in the test on SNB-19 CNS (1 µM), 79.5%; in the test on SNB-19 CNS (10 µM), 47.5%. The growth was 91.9% with U251 CNS (1 µM); 88.7% in the test with U251 CNS (10 µM); 52.8% in the test with PC-3 prostate (1 µM); 24.4% with PC-3 prostate (10 µM); 96.3% with SK-MEL-5 melanoma (1 µM); 65.8% in the test with SK-MEL-5 melanoma (10 µM). In addition, the growth with UACC-62 melanoma (1 µM) is 95.6%; with UACC-62 melanoma (10 µM), 88.2%; in the test on LOX IMVI melanoma (1 µM) it was 95.1%; in the test with LOX IMVI melanoma (10 µM), 92.1%; with SK-MEL-28 melanoma (1 µM), 98.3%; in the test on SK-MEL-28 melanoma (10 µM) it was 74.3%.
As for `CC(Nc1ncnc2ccc(-c3ccc4oc(N)nc4c3)cc12)c1ccccc1` (stereo not drawn), the growth in the test on HCT-15 colon (10 µM unless noted) is 5.13% (active); in the test with HT29 colon (10 µM unless noted), 29.5%; in the test on SNB-75 CNS (10 µM unless noted), -82.8% (active); with SNB-19 CNS (10 µM unless noted) it was 20.3%; in the test with U251 CNS (10 µM unless noted), -22.8% (active); in the test on PC-3 prostate (10 µM unless noted), 34.4%. The growth in the test on SK-MEL-5 melanoma (10 µM unless noted) was -75.3% (active); with UACC-62 melanoma (10 µM unless noted), 11.9%; in the test with LOX IMVI melanoma (10 µM unless noted) it was -97.7% (active); in the test on SK-MEL-28 melanoma (10 µM unless noted), 17.4%.
Turning to `Fc1cccc(CNc2nc(SCCN3CCOCC3)nc3c2cnn3CC(Cl)c2ccc(Br)cc2)c1` (stereo not drawn), the growth with HCT-15 colon (10 µM unless noted) is -64.7% (active); in the test with HT29 colon (10 µM unless noted) it was -49.9% (active); in the test with SNB-75 CNS (10 µM unless noted), 42.3%; with SNB-19 CNS (10 µM unless noted), 42.2%; in the test on U251 CNS (10 µM unless noted), 25.2%; in the test on PC-3 prostate (10 µM unless noted), 25.8%. Moreover, the growth was 3.78% (active) with SK-MEL-5 melanoma (10 µM unless noted), 28.2% in the test on UACC-62 melanoma (10 µM unless noted), 5.6% (active) in the test with LOX IMVI melanoma (10 µM unless noted) and 46.8% with SK-MEL-28 melanoma (10 µM unless noted).
`COc1ccc2[nH]c(O)c(N=NC(=O)c3ccc4nc(-c5ccc(Cl)cc5)[nH]c4c3)c2c1`: the growth was 105% in the test with HCT-15 colon (10 µM unless noted); 86.1% in the test with HT29 colon (10 µM unless noted); 93.8% in the test with SNB-75 CNS (10 µM unless noted); 29.6% in the test on SNB-19 CNS (10 µM unless noted); -30.5% (active) in the test on U251 CNS (10 µM unless noted); 58.9% in the test on PC-3 prostate (10 µM unless noted). In addition, the growth in the test on SK-MEL-5 melanoma (10 µM unless noted) is 96.2%; with UACC-62 melanoma (10 µM unless noted) it was 69.8%; in the test on LOX IMVI melanoma (10 µM unless noted), 24.6%; with SK-MEL-28 melanoma (10 µM unless noted), 37.2%.
For the compound `O=C(c1cc2cc(OCCCN3CCC3)ccc2[nH]1)N1C[C@@H](CCl)c2c1cc(OCc1ccccc1)c1ccccc21`, the growth in the test with HCT-15 colon (10 µM unless noted) is -21.1% (active); with HT29 colon (10 µM unless noted), -25.2% (active); with SNB-75 CNS (10 µM unless noted), -79.5% (active); with SNB-19 CNS (10 µM unless noted), -12.1% (active); in the test on U251 CNS (10 µM unless noted), -80.7% (active); in the test on PC-3 prostate (10 µM unless noted), -21.4% (active). Further, the growth in the test on SK-MEL-5 melanoma (10 µM unless noted) is -23.2% (active); in the test with UACC-62 melanoma (10 µM unless noted), -82.6% (active); with LOX IMVI melanoma (10 µM unless noted), -94.2% (active); in the test with SK-MEL-28 melanoma (10 µM unless noted) it was -45.8% (active).
